# According to PubChem BioAssay:
# Values joined by “and” are separate entries in the source; they are usually repeats but may differ in a detail not shown here. Identical values can stand only once. Results filed as inconclusive are left out. For part of these data: Results with a measured potency or affinity are listed apart. Active and inactive are the calls of the source.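 The calls were made as follows, unless noted: active = at least 20% inhibition of 6-phosphogluconate dehydrogenase activity; inactive = the rest.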
# Legend:
# [1] = target: 6-phosphogluconate dehydrogenase, decarboxylating (Homo sapiens) (UniProt P52209); test: 6PGD enzyme inhibitors, primary screen, biochemical, human, recombinant enzyme, NADPH absorbance (AID 1159550); conditions: recombinant 6PGD, NADPH absorbance 341 nm; at 10 µM; stronger effect = higher value
# [2] = system: Aerobactin synthetase IucA (Klebsiella pneumoniae hvKP1); test: Biochemical IucA enzyme inhibition primary screen of the Spectrum library (AID 1346200; call rule not given here;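 also: 100% = wells without compound and 0% = wells lacking enzyme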); conditions: malachite green pyrophosphate, A620, at 8 µM, stronger effect = lower value
# [3] = target: Mitogen-activated protein kinase 7 (Homo sapiens) (UniProt Q13164); test: ERK5 transactivation activators in reporter cells, primary screen, cell-based, HTS (AID 1508626;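 active = luciferase signal above three times the same-plate solvent-only control wells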;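 also: luciferase driven by Gal4-ERK5 fusion binding five Gal4 sites before minimal TATA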); conditions: HeLa Gal4-ERK5 transactivation, 18 h, at 5 µM, stronger effect = higher value
# [4] = target: ATP-dependent translocase ABCB1 (Homo sapiens) (UniProt P08183); test: MDR1 (ABCB1) efflux transporter inhibition, cell-based (AID 377; in the data active = fluorescence slope change above about 50%); conditions: MDR1-expressing cells, fluorescent substrate accumulation slope; stronger effect = higher value; concentration not given here
# [5] = polyglutamine-triggered caspase-3 activation inhibitors, cell-based (AID 1583); conditions: polyglutamine-induced caspase-3 activation, cell assay; stronger effect = higher value;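 tested at 10 µM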
# [6] = suppressors of polyQ aggregation in yeast, 75Q-TubU reporter (AID 1593); conditions: Yeast 75Q polyglutamine aggregation reporter
# [7] = rescue of polyQ-huntingtin neuronal dysfunction in worms, whole organism, C. elegans mechanosensory neurons, N-terminal huntingtin (AID 1599); conditions: touch response, stronger effect = higher value
# [8] = inhibitors of mitochondrial cytochrome c release, biochemical, purified mitochondria (AID 1603); conditions: stronger effect = lower value;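 also: mouse liver mitochondria challenged with calcium chloride; signal normalized to the plate average as 100%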
# [9] = inhibitors of polyQ protein aggregation (AID 1604); conditions: polyglutamine-induced protein aggregation inhibition assay; stronger effect = higher value; tested at 2.5 µM
# [10] = enhancers of glutamate uptake in motor neurons, MN-1 cell line (AID 1612); conditions: MN-1 motor neuron cells, stronger effect = higher value;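 also: tested at 1 µM final; 0% = mean of DMSO vehicle wells on each plate; positive means more glutamate uptake than control and negative means less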
# [11] = suppressors of polyglutamine aggregation in yeast, 75Q-TubH (AID 1616); conditions: S. cerevisiae 75Q-TubH polyglutamine aggregation suppression; stronger effect = higher value
# [12] = liver-stage malaria parasite growth inhibition, primary screen, cell-based, HepG2, luciferase luminescence, HepG2 viability (AID 624349; in the data active = parasite load remaining mostly below about 12%, no sharp cut-off; inactive = mostly above about 10%;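 also: 100% = mean of DMSO negative control wells on the same plate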); conditions: P. berghei liver stage in HepG2, luciferase luminescence, concentration not given here; parasite load remaining: stronger effect = lower value; viability: measured here: HepG2 viability without parasites
# [13] = sensitizers of A549 cells to miR-34 induction, primary screen, imaging, A549 dox-inducible miR-34, nuclei and caspase counts (AID 1347080;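 active = compounds whose cell count with miR-34 switched on is under 0.7 times the count with it off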); conditions: A549 miR-34 inducible, Hoechst nuclei count, 48 h
# [14] = target: NAD(+) hydrolase SARM1 (Homo sapiens) (UniProt Q6SZW1); test: SARM1 TIR NADase inhibitors, cell lysate, NAD-Glo luminescence (AID 1508614;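 active = compound whose remaining NAD level is above about 45 nM, limit read from the data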;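 also: higher remaining NAD means stronger inhibition of SARM1 NADase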); conditions: SAM-TIR HEK293T lysate NADase, at 1 µM, stronger effect = higher value
# [15] = survival rescue of mitochondrial mutant cells in low glucose, primary screen, MELAS cybrids, Rieske KO mouse fibroblasts, CellTiter-Glo (AID 1508586;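 active = mean z-score across replicates of 1.96 or higher in either the MELAS or the Rieske mutant cell line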;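 also: z relative to plate mean and SD of compound and empty wells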)
# [16] = viability rescue of complex I mutant cybrids, primary screen, cell-based, galactose medium, ATP luminescence (AID 1645843;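 active = z-score of at least 1.8 in each of two replicates, scored against plate mean and spread of sample wells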;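 also: positive z means more ATP and so rescue of galactose-driven cybrid death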); conditions: complex I mutant cybrid cells, 72 h, stronger effect = higher value
# [17] = measured here: relative caspase fold change +Dox/-Dox
# [18] = measured here: total cells with miR-34 induction, stronger effect = lower value
# [19] = measured here: total cells without miR-34 induction
# Chain of 6-phosphogluconate dehydrogenase, decarboxylating (Homo sapiens) (P52209 whole entry, looked up): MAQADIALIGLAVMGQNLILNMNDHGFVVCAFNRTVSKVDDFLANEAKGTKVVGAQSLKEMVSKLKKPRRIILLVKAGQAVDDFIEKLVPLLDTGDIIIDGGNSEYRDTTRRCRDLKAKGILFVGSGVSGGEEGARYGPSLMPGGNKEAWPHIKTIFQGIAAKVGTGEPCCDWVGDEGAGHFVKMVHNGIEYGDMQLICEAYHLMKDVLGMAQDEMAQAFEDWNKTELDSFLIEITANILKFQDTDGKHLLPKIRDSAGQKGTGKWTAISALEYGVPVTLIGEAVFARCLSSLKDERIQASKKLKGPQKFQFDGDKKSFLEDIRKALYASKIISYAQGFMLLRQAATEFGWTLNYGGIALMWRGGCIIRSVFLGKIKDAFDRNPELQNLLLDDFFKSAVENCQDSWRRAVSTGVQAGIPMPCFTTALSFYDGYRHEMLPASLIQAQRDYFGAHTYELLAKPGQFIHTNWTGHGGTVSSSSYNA
# Chain of Mitogen-activated protein kinase 7 (Homo sapiens) (Q13164 whole entry, looked up, the tested form may be a part): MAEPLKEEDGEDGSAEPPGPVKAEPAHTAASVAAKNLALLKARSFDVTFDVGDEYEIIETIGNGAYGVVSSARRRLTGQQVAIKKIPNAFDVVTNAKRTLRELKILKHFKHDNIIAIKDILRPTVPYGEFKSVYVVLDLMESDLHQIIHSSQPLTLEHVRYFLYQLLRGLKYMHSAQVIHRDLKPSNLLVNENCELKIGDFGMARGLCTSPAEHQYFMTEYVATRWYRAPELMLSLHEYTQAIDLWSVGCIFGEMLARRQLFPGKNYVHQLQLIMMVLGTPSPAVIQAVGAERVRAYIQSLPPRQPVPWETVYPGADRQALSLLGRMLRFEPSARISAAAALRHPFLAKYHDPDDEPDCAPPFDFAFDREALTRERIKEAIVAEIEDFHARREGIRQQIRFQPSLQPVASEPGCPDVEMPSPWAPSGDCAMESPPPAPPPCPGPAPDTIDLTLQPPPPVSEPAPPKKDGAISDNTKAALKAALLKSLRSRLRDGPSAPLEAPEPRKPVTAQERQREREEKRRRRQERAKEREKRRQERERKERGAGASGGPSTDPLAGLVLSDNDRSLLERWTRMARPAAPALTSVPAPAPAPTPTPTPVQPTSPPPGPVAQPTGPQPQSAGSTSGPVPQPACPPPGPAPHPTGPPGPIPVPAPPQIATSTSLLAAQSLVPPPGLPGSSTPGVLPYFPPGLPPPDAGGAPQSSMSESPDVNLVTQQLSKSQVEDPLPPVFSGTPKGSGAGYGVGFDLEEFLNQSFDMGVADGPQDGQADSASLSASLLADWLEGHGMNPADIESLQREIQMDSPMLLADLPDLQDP
# Chain of NAD(+) hydrolase SARM1 (Homo sapiens) (Q6SZW1 whole entry, looked up): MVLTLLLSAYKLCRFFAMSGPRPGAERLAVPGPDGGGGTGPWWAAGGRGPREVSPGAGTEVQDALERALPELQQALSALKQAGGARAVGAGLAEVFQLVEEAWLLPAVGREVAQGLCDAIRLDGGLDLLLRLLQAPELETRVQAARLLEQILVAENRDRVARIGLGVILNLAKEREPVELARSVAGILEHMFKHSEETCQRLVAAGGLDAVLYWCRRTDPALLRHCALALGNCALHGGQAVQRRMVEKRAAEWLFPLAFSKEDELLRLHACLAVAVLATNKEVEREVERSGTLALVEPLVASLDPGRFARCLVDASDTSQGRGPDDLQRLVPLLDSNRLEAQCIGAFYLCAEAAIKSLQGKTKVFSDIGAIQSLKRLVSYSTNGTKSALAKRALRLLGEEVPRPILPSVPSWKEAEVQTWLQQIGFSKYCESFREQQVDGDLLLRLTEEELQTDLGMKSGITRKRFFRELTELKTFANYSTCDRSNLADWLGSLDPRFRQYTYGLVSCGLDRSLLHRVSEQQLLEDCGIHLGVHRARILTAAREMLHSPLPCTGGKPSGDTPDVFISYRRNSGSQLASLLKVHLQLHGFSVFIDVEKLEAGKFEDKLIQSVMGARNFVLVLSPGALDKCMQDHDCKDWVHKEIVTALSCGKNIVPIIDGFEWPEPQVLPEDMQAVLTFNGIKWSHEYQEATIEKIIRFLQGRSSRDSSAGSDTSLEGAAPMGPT
# Chain of ATP-dependent translocase ABCB1 (Homo sapiens) (P08183 whole entry, looked up): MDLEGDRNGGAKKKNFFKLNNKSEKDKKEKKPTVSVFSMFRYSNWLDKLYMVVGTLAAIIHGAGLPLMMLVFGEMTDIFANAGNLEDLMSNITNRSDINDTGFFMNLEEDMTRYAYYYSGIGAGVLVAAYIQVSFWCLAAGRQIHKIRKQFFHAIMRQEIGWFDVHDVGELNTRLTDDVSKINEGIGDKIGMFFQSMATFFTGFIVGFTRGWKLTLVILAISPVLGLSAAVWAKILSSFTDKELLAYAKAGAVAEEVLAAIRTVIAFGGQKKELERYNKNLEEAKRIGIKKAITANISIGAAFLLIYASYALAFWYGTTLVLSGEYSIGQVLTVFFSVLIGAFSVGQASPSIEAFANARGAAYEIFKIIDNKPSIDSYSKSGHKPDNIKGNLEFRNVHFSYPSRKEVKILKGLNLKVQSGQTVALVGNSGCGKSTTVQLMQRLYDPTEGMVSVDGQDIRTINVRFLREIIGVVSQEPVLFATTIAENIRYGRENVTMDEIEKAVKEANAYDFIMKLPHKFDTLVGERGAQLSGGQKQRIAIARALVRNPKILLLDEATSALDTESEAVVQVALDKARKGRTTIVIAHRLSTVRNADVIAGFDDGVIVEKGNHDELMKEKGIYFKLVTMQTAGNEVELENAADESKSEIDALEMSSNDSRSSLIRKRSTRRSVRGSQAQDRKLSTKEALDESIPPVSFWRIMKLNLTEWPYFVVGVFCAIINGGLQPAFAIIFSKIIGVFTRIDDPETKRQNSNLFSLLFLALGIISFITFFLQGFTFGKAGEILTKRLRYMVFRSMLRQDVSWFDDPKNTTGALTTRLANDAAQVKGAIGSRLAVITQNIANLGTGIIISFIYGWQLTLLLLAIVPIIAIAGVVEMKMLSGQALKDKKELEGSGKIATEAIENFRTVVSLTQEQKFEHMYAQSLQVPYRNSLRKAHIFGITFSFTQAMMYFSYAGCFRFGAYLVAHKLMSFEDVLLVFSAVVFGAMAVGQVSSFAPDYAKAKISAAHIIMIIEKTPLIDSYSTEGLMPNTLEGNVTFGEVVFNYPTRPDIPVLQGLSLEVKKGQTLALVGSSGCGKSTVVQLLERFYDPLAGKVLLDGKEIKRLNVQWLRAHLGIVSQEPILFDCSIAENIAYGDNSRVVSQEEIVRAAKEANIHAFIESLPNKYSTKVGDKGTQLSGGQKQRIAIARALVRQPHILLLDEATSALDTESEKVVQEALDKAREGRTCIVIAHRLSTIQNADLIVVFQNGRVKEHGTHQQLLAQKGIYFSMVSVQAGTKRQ
smiles,measurement,setting,value
C[C@@H]1C(=O)O[C@H]2[C@H]1CC[C@@]1(C)C=CC(=O)[C@@]3(C)O[C@@]213,inhibition,[1],-5.96% (inactive)
same,activity remaining,[2],112% (inactive)
same,luciferase signal,[3],108 AU (inactive)
C[CH2][Hg][S]c1ccccc1C(=O)O,fluorescence slope change,[4],-19.9% (inactive)
same,inhibition,[5],67.3%
same,score,[6],-0.03
same,rescue above control,[7],0
same,cytochrome c release ratio,[8],0.71
same,inhibition of aggregation,[9],18.2%
same,glutamate uptake change,[10],8.21%
same,aggregation suppression score,[11],-0.00186
same,parasite load remaining,[12],82.3% (inactive) and 0.045% (inactive)
same,viability,[12],62% and 0.315%
same,inhibition,[1],17.7% (inactive)
same,activity remaining,[2],-3.51% (active)
same,fold change,[13]; stronger effect = lower value,1.62 (inactive)
same,fold change,[13]; [17],0.728
same,cell count,[13]; [18],630
same,cell count,[13]; [19],389
same,remaining NAD,[14],10 nM (inactive)
same,luciferase signal,[3],44 AU (inactive)
CCNc1nc(Cl)nc(NC(C)C)n1,inhibition,[1],7.64% (inactive)
same,activity remaining,[2],97.8% (inactive)
same,fold change,[13]; stronger effect = lower value,0.888 (inactive)
same,fold change,[13]; [17],0.465
same,cell count,[13]; [18],8110
same,cell count,[13]; [19],9140
same,z-score,"[15]; MELAS cybrid survival, CellTiter-Glo 48 h, stronger effect = higher value",3.44 (active)
same,z-score,"[15]; Rieske KO mouse fibroblast survival, CellTiter-Glo 72 h",-0.553
same,luciferase signal,[3],36 AU (inactive)
same,z-score,[16],0.59 (inactive)
CC(C)Nc1nc(Cl)nc(NC(C)C)n1,inhibition,[1],-12% (inactive)
same,activity remaining,[2],111% (inactive)
same,luciferase signal,[3],52 AU (inactive)
COc1ccc(C(=O)O[C@H]2CC[C@@]3(C)[C@@H]4CC[C@H]5[C@]6(O)C[C@H](O)[C@@]7(O)[C@@H](CN8C[C@@H](C)CC[C@H]8[C@@]7(C)O)[C@]6(O)C[C@@]53O[C@]24O)cc1OC,inhibition,[1],9.47% (inactive)
same,fold change,[13]; stronger effect = lower value,0.935 (inactive)
same,fold change,[13]; [17],1.54
same,cell count,[13]; [18],6050
same,cell count,[13]; [19],6480
